# Results: PubChem BioAssay (NCI)
# Several values for one entry are separate records, joined by “and”; a condition that tells them apart may be missing. Identical values can stand only once. The panel holds about 83,000 compounds, 20% with a hit somewhere; the sample as a whole holds those more often.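 Note: values are percent growth. 100 is the growth of untreated cells, values between 100 and 0 indicate rising inhibition; between -100 and 0 indicates cell death.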 Activity calls are given as the source filed them. How the source made its calls: active means growth percent below 10; inactive means the rest.
# Tests used:
# Test in all cases: NCI-60 one-dose screen, 48 h (100 = growth as untreated, 0 = no growth, -100 = all killed)
# Settings in all cases: 10 µM unless noted
# RPMI-8226 leukemia = test system: RPMI-8226 leukemia
# OVCAR-8 ovarian = test system: OVCAR-8 ovarian
# OVCAR-5 ovarian = test system: OVCAR-5 ovarian
# OVCAR-4 ovarian = test system: OVCAR-4 ovarian
# SK-OV-3 ovarian = test system: SK-OV-3 ovarian
# IGROV1 ovarian = test system: IGROV1 ovarian
# OVCAR-3 ovarian = test system: OVCAR-3 ovarian
# HS 578T breast = test system: HS 578T breast
# NCI/ADR-RES ovarian = test system: NCI/ADR-RES ovarian
# T-47D breast = test system: T-47D breast
# MDA-MB-435 melanoma = test system: MDA-MB-435 melanoma
# SW-620 colon = test system: SW-620 colon
# MCF7 breast = test system: MCF7 breast
# HCT-116 colon = test system: HCT-116 colon
# HCC-2998 colon = test system: HCC-2998 colon
# KM12 colon = test system: KM12 colon
# BT-549 breast = test system: BT-549 breast
SMILES,growth (RPMI-8226 leukemia),growth (OVCAR-8 ovarian),growth (OVCAR-5 ovarian),growth (OVCAR-4 ovarian),growth (SK-OV-3 ovarian),growth (IGROV1 ovarian),growth (OVCAR-3 ovarian),growth (HS 578T breast),growth (NCI/ADR-RES ovarian),growth (T-47D breast),growth (MDA-MB-435 melanoma),growth (SW-620 colon),growth (MCF7 breast),growth (HCT-116 colon),growth (HCC-2998 colon),growth (KM12 colon),growth (BT-549 breast)
CC(=O)/C(N=Nc1ccc(S(=O)(=O)c2ccc(N=N/C(C(C)=O)=C(/C)O)cc2)cc1)=C(\C)O,86.7% (inactive),102% (inactive),110% (inactive),107% (inactive),112% (inactive),92.9% (inactive),105% (inactive),109% (inactive),102% (inactive),113% (inactive),118% (inactive),99.4% (inactive),96.1% (inactive),93.2% (inactive),96.4% (inactive),94.8% (inactive),
C=CCN1C(=O)c2ccccc2C1=O,92.9% (inactive),97.5% (inactive),102% (inactive),107% (inactive),105% (inactive),98.7% (inactive),110% (inactive),99.8% (inactive),96% (inactive),118% (inactive),106% (inactive),98.5% (inactive),98.6% (inactive),99.2% (inactive),104% (inactive),110% (inactive),
OC(CC(c1ccccc1)c1cccc2ccccc12)(c1ccccc1)c1ccccc1 (configuration not stated),88.4% (inactive) and 67.4% (inactive),72.8% (inactive) and 87.1% (inactive),92.1% (inactive) and 89.9% (inactive),81.3% (inactive) and 75.7% (inactive),85.4% (inactive) and 93.1% (inactive),88.6% (inactive) and 84.8% (inactive),94.1% (inactive) and 90.6% (inactive),84.4% (inactive) and 86.6% (inactive),76.2% (inactive) and 70.3% (inactive),64% (inactive) and 81.8% (inactive),96.9% (inactive) and 88.9% (inactive),77% (inactive) and 80.9% (inactive),79.1% (inactive) and 79.3% (inactive),58.9% (inactive) and 46.3% (inactive),98.9% (inactive) and 88.1% (inactive),89.2% (inactive) and 90.9% (inactive),88.4% (inactive)
CCC/C(=N/NC(N)=O)c1ccco1,95.2% (inactive),98% (inactive),91.2% (inactive),102% (inactive),91.6% (inactive),104% (inactive),117% (inactive),97.5% (inactive),100% (inactive),72.6% (inactive),106% (inactive),102% (inactive),92.1% (inactive),99.7% (inactive),104% (inactive),103% (inactive),
S=c1ccc2ccccc2[nH]1,,102% (inactive) and 98.6% (inactive),102% (inactive) and 105% (inactive),104% (inactive) and 108% (inactive),97.9% (inactive) and 101% (inactive),104% (inactive) and 106% (inactive),114% (inactive) and 107% (inactive),97.7% (inactive) and 103% (inactive),107% (inactive) and 110% (inactive),90.1% (inactive) and 91.2% (inactive),110% (inactive) and 104% (inactive),106% (inactive) and 104% (inactive),99.5% (inactive) and 103% (inactive),95.9% (inactive) and 102% (inactive),111% (inactive) and 107% (inactive),106% (inactive) and 103% (inactive),
Cc1cc2ccccc2c2cc3ccccc3cc12,105% (inactive),98.9% (inactive),86.9% (inactive),94.5% (inactive),90.6% (inactive),,100% (inactive),95.2% (inactive),98.8% (inactive),48% (inactive),100% (inactive),90% (inactive),33.8% (inactive),93.8% (inactive),92.5% (inactive),82.1% (inactive),93.7% (inactive)
CC(=O)c1cccc(OC(=O)c2ccccc2)c1,100% (inactive),99% (inactive),104% (inactive),92.7% (inactive),97.6% (inactive),114% (inactive),124% (inactive),105% (inactive),96% (inactive),102% (inactive),117% (inactive),106% (inactive),85.2% (inactive),90.1% (inactive),101% (inactive),110% (inactive),120% (inactive)
CS(=O)(=O)OCC1NC(=O)C(COS(C)(=O)=O)NC1=O (configuration not stated),82.7% (inactive) and 90% (inactive),87.5% (inactive) and 107% (inactive),106% (inactive) and 124% (inactive),79.8% (inactive) and 87% (inactive),107% (inactive) and 120% (inactive),63.4% (inactive) and 57.5% (inactive),122% (inactive) and 94.8% (inactive),193% (inactive) and 106% (inactive),103% (inactive) and 97.8% (inactive),104% (inactive) and 105% (inactive),107% (inactive) and 90.7% (inactive),106% (inactive) and 104% (inactive),93% (inactive) and 85% (inactive),93.7% (inactive) and 93.8% (inactive),89.7% (inactive) and 103% (inactive),104% (inactive) and 83.9% (inactive),78.1% (inactive) and 30.1% (inactive)
COc1ccc(-n2[nH]c3c(cnc4ccccc43)c2=O)cc1,75.7% (inactive) and 106% (inactive),101% (inactive) and 99.7% (inactive),107% (inactive) and 108% (inactive),111% (inactive) and 97.6% (inactive),105% (inactive) and 99.4% (inactive),87.6% (inactive) and 115% (inactive),100% (inactive) and 116% (inactive),117% (inactive) and 97.5% (inactive),78.5% (inactive) and 101% (inactive),,94.7% (inactive) and 97.3% (inactive),106% (inactive) and 103% (inactive),98.8% (inactive) and 93.1% (inactive),90.5% (inactive) and 95.1% (inactive),69.2% (inactive) and 107% (inactive),99.1% (inactive) and 97.7% (inactive),90% (inactive) and 95.4% (inactive)
NCCCCCC(=O)O,99.6% (inactive) and 94.5% (inactive),103% (inactive) [middle of 4 runs],98.2% (inactive) [middle of 4 runs],116% (inactive) and 103% (inactive),103% (inactive) [middle of 4 runs],116% (inactive) and 101% (inactive),,110% (inactive) [middle of 4 runs],109% (inactive) [middle of 4 runs],101% (inactive) [middle of 4 runs],105% (inactive) [middle of 4 runs],109% (inactive) and 98.2% (inactive) and 107% (inactive),105% (inactive) [middle of 4 runs],,,114% (inactive) [middle of 4 runs],98.5% (inactive) and 107% (inactive) and 112% (inactive)
CCOC(=O)C1=CC(=O)CC(C)(C)O1,,114% (inactive) and 106% (inactive),110% (inactive) and 101% (inactive),128% (inactive) and 117% (inactive),108% (inactive) and 114% (inactive),103% (inactive) and 120% (inactive),118% (inactive) and 96.9% (inactive),117% (inactive),96.9% (inactive) and 110% (inactive),110% (inactive) and 107% (inactive),119% (inactive) and 111% (inactive),96.5% (inactive) and 105% (inactive),109% (inactive),96.8% (inactive) and 110% (inactive),102% (inactive) and 108% (inactive),107% (inactive) and 76.9% (inactive),99.2% (inactive) and 117% (inactive)
CCOC(=O)NC(N)=O,101% (inactive) and 99.4% (inactive),102% (inactive) and 97% (inactive),101% (inactive),116% (inactive) and 106% (inactive),104% (inactive) and 114% (inactive),98% (inactive) and 110% (inactive),113% (inactive) and 125% (inactive),102% (inactive) and 107% (inactive),105% (inactive) and 107% (inactive),104% (inactive) and 107% (inactive),101% (inactive) and 99% (inactive),107% (inactive) and 111% (inactive),103% (inactive) and 107% (inactive),99.3% (inactive) and 99.5% (inactive),103% (inactive),112% (inactive),
Cc1ccc(S(=O)(=O)n2ccnc2)cc1,,100% (inactive),102% (inactive),102% (inactive),123% (inactive),75.5% (inactive),101% (inactive),111% (inactive),101% (inactive),,108% (inactive),109% (inactive),99% (inactive),98% (inactive),102% (inactive),95.8% (inactive),122% (inactive)
O=C(c1ccccc1)C1(Br)CCCCC1,98.9% (inactive),103% (inactive),97% (inactive),105% (inactive),108% (inactive),97.2% (inactive),112% (inactive),97.3% (inactive),91.5% (inactive),94.7% (inactive),105% (inactive),105% (inactive),,104% (inactive),101% (inactive),104% (inactive),105% (inactive)
CC1(CO)CCCC1NCCNC1CCCC1(C)CO (configuration not stated),102% (inactive) and 97% (inactive),97.8% (inactive) and 102% (inactive),110% (inactive) and 98.9% (inactive),90.4% (inactive) and 101% (inactive),111% (inactive) and 101% (inactive),115% (inactive) and 107% (inactive),128% (inactive) and 112% (inactive),112% (inactive) and 106% (inactive),105% (inactive) and 107% (inactive),97.8% (inactive) and 106% (inactive),98.4% (inactive) and 102% (inactive),104% (inactive) and 101% (inactive),94% (inactive) and 95.3% (inactive),88.6% (inactive) and 102% (inactive),99.4% (inactive) and 118% (inactive),122% (inactive) and 100% (inactive),
CC(=O)Oc1ccc(C2(c3ccc(OC(C)=O)cc3)C(=O)Nc3ccccc32)cc1,108% (inactive) and 75.1% (inactive),27.1% (inactive) and 25.5% (inactive),103% (inactive) and 89.5% (inactive),6.67% (active) and -15.3% (active),115% (inactive) and 114% (inactive),,-1.41% (active) and -3.11% (active),-18.5% (active) and -15.5% (active),16.6% (inactive) and -4.21% (active),-26.3% (active) and -22.5% (active),110% (inactive) and 126% (inactive),98.2% (inactive) and 104% (inactive),9.09% (active) and 15.1% (inactive),84.9% (inactive) and 84.5% (inactive),-3.15% (active) and 44.8% (inactive),71.3% (inactive) and 61.9% (inactive),
COC(=O)c1nc(N)nc(C(=O)OC)c1C(=O)c1ccc(F)cc1,112% (inactive),107% (inactive),114% (inactive),110% (inactive),108% (inactive),111% (inactive),116% (inactive),102% (inactive),109% (inactive),,107% (inactive),110% (inactive),97.1% (inactive),110% (inactive),110% (inactive),107% (inactive),120% (inactive)
Nc1ccc(O)c(C(=O)O)c1,65% (inactive) and 108% (inactive),99.2% (inactive) and 106% (inactive) and 109% (inactive),121% (inactive) and 102% (inactive) and 91.1% (inactive),84% (inactive) and 105% (inactive) and 108% (inactive),105% (inactive) and 106% (inactive) and 119% (inactive),96.8% (inactive) and 111% (inactive) and 105% (inactive),100% (inactive) and 101% (inactive) and 115% (inactive),112% (inactive),103% (inactive) and 111% (inactive) and 93.9% (inactive),95% (inactive) and 104% (inactive) and 106% (inactive),99.8% (inactive) and 101% (inactive) and 108% (inactive),96.7% (inactive) and 94.1% (inactive) and 103% (inactive),86.4% (inactive) and 102% (inactive) and 107% (inactive),98.7% (inactive) and 99.9% (inactive) and 85.5% (inactive),107% (inactive) and 104% (inactive) and 99.9% (inactive),101% (inactive) and 107% (inactive) and 91.5% (inactive),76.3% (inactive) and 111% (inactive) and 92.6% (inactive)
CCCCCCC(C)CC1=C(O)c2ccccc2C(=O)C1=O (configuration not stated),37.6% (inactive),56.6% (inactive),62.4% (inactive),46.3% (inactive),78% (inactive),41.5% (inactive),46.5% (inactive),75.3% (inactive),50.2% (inactive),72.9% (inactive),42.7% (inactive),35.4% (inactive),25.9% (inactive),23.6% (inactive),54.9% (inactive),41.2% (inactive),49% (inactive)
COCCNC(C)=O,114% (inactive),114% (inactive),94.9% (inactive),104% (inactive),102% (inactive),106% (inactive),113% (inactive),106% (inactive),120% (inactive),,105% (inactive),105% (inactive),94.1% (inactive),105% (inactive),118% (inactive),103% (inactive),106% (inactive)
CCOC(=N)c1ccc(C(=N)OCC)cc1,109% (inactive),105% (inactive),105% (inactive),106% (inactive),93.2% (inactive),111% (inactive),124% (inactive),96.8% (inactive),104% (inactive),84% (inactive),114% (inactive),119% (inactive),92.3% (inactive),96% (inactive),109% (inactive),105% (inactive),98.2% (inactive)
